This is one part of a sample in which hits are shown more often than they occur.
KDM5B inhibitor – Primary screen for KDM5B Histone Demethylases FDH-coupled qHTS; Lysine-specific demethylase 5B (Homo sapiens), Q9UGL1; Potency, µM (highest dose often 57.7 µM), actives largely listed as inhibitors; AID 1347165, 2019; 220,000 compounds, 2.6% hits; KDM5B demethylase, FDH-coupled NADH fluorescence (FDH is formaldehyde dehydrogenase); active means well fitted inhibition curve with a large enough effect; further: 0% is about no effect; nearly all actives have a fitted effect of over 70% in size
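qHTS format, multiple compound concentrations. Buffer 50 mM HEPES pH 7.5/0.01% Tween-20; 200 nM KDM5BΔAP final; 10 min compound preincubation; substrate-mix levels 12.5 µM peptide, 25 µM α-KG, 0.25 mM NAD⁺; 30 min RT; ΔRFU.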
* = called active by the depositor; i = inactive. Potency means the concentration at half of the fitted maximal effect.

SMILES	KDM5B inhibitor
Cc1noc(C)c1CC(=O)N1CCCn2cc(-c3ccccc3F)nc21	i
COc1ccc2c(c1)CCCN2C(=O)c1cc2ccc(Cl)cc2nc1C	i
O=C(Nc1ccccc1)c1cc2n(n1)CC(c1ccc(Br)cc1)OC2 (stereo not drawn)	32µM*
CC(=O)NC1(C)CCN(Cc2ccccc2-c2ccc3c(ccn3C)c2)C1 (stereo not drawn)	35µM*
C#CCNC(=O)CSc1nc2ccccc2nc1C	i
O=C(c1cc(Br)cn2ccnc12)N1CCC(N2CCCCCC2=O)CC1	25µM*
COc1ccccc1CN1CCc2nc(C(=O)NCc3cccc(F)c3)oc2CC1	i
CCCCNC(=O)c1cccc(Cl)c1	i
CN(C)c1cc(=O)c2ccnc(-c3ccc(N4CCOCC4)cc3)c2o1	32µM*
O=C(Nc1nn(-c2cccc(F)c2)c2cccc(N3CCOC3=O)c12)C1CCC1	28µM*
Nn1c(SCC(=O)NCc2ccc(Cl)cc2)nnc1-c1ccco1	i
CC(NCc1ccccc1C#N)c1ccccc1F (stereo not drawn)	i
Cc1ccsc1CN1CCC2(CC1)CN(c1ccncn1)CC2CO (stereo not drawn)	i
O=C(NCc1ccc2c(c1)OCO2)c1nc(-c2cccc(C(F)(F)F)c2)c2cnccn12	28µM*
CSc1ccc(CCNC(=O)CCc2nnc3ccc(NCc4ccc(Cl)cc4)nn23)cc1	i
Cc1cc2oc(=O)cc(CSc3nncn3C)c2cc1C(C)C	i
COc1ccc(CCN2CCC(CN(C)Cc3nc(C(C)C)cs3)CC2)cc1	i
CCOC(=O)C1(Cc2ccc(F)cc2F)CCCN(C(=O)c2c(C)nc3ncccn23)C1 (stereo not drawn)	32µM*
CC1(COc2ccccc2)COc2ccc(C(=O)NCc3cccnc3)cc2N1 (stereo not drawn)	35µM*
COc1ccccc1C(=O)N1CCCC(c2nn[nH]n2)C1 (stereo not drawn)	i
O=c1nc2n(-c3ccc(Cl)c(Cl)c3)c3cc(Cl)ccc3cc-2c(=O)[nH]1	i
O=C(OCc1ccc(F)cc1)c1cccc(S(=O)(=O)N2CCCCC2)c1	i
O=C(NCc1ccccn1)c1ccc(F)cc1	i
Cc1cc(NC(=O)Cn2ccn3nc(-c4ccccc4)c(CO)c3c2=O)no1	i
COC(=O)N1CCc2nc(C)nc(-c3ccc(Cl)cc3)c2CC1	i
SMILES	KDM5B inhibitor
COCCNC(=O)c1nc(-c2cccc(C(F)(F)F)c2)c2cnccn12	25µM*
COc1ccc(-c2noc(CSc3nnc(-c4ccco4)n3C3CCCCC3)n2)c(OC)c1	i
O=C(Cc1cccs1)Nc1c(NCC2CCCCC2)c2ccccc2oc1=O	i
O=C(NC1CCCCCC1)C1CCC(Cn2cnnn2)CC1 (stereo not drawn)	i
CCN1CCN(c2ccccc2NC(=O)c2ccc(NC(=O)c3ccco3)s2)CC1	i
Cc1ccc(-c2cc3c(=O)n(CCNC(=O)c4ccc(F)c(F)c4)ccn3n2)c(C)c1	i
Cc1ccc(NC(=O)NC(=O)C(C)Cl)c(C)c1 (stereo not drawn)	i
Cc1cc(C)c2c(=O)cc(C(=O)N(Cc3cccs3)C3CCS(=O)(=O)C3)oc2c1 (stereo not drawn)	i
O=S1(=O)NCC2(CCCN(Cc3ccccn3)C2)Oc2ncccc21 (stereo not drawn)	i
O=C(CN1CCN(c2ccccn2)CC1)Nc1cccc(F)c1	i
CCOc1ccc(NC(=O)Cc2c(C(=O)O)n(C)c3ccccc23)cc1	i
COCCNC(=O)c1cnc2c(c1)N(Cc1ccccc1)CCC2	35µM*
CC(C)Cn1nnnc1SCc1coc(-c2cccc(Cl)c2)n1	i
CC(=O)Nc1cc(NC(C)=O)cc(C(=O)NCC2CCCCC2)c1	i
O=C(NCc1ccc(Cl)cc1)c1ccc2oc(=O)n(Cc3ccccc3)c2c1	i
C[C@@]1(O)CCN(C(=O)CCc2ccc(-c3cccs3)o2)C[C@@H]1O	13µM*
COC(=O)c1ccc(CNC(=O)c2cccc(I)c2)cc1	i
Cc1ccc(C(=O)NC[C@H]2O[C@@H](CC(=O)N3CCN(c4ccccn4)CC3)[C@H](O)[C@@H]2O)cc1	i
O=C(NCc1cccc(F)c1)c1nc(-c2cccc3[nH]ccc23)no1	i
O=C(CCC1CCCN(S(=O)(=O)c2ccccc2F)C1)NCCN1CCOCC1 (stereo not drawn)	20µM*
c1cncc(Nc2cc3c(cn2)CN(Cc2ccc4[nH]ccc4c2)CCN3)c1	i
O=C1COc2ccc(OCc3cccnc3)nc2CN1CCOc1ccccc1	i
COc1ccc(C)cc1NC(=O)CSc1nnc2c3cc(-c4ccc(Cl)cc4)nn3ccn12	i
CCn1cnnc1CC1CCN(C(=O)CCC(=O)n2nc(C)c3ccccc32)CC1	i
C=CCNC(=S)N/N=C(/C)c1ccncc1	i
CC1=C(C(=O)N2CCOCC2)C(c2cccc(F)c2)NC(=O)N1Cc1ccccc1 (stereo not drawn)	i

Source: PubChem BioAssay (National Center for Advancing Translational Sciences (NCATS))
